Screening results from PubChem.
Sampled rows, rich in hits. Any-hit rate of the full collection: about 4.1%.
hgDAF-12 ag: hgDAF-12 agonism, primary luciferase screen | HEK293 GAL4-hgDAF12 UAS-luciferase reporter, agonist luminescence; normalized to butyrate control | activation, % at 6.8 µM | hit rate 1.8% among 370,000 | AID 687014;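 active means activation above a cutoff set at the mean of all screened compounds plus 3 SD, cut at about 10% in these data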;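 further: 0% = DMSO wells and 100% = sodium butyrate wells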
ssDAF12 agonist: activators of S. stercoralis DAF-12 nuclear receptor | HEK293 ssDAF-12/GRIP1 lit1-tk-luc reporter, luminescence; % of 3 µM dafachronic acid response | activation, % at 6.8 µM | hit rate 1% among 370,000 | AID 652126;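 active means activation above the mean over all tested compounds plus 3 SD, cut at about 0.9% in these data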;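 further: 0% = DMSO-only wells and 100% = 3 µM delta7-dafachronic acid wells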
DAX1 inh-1: inhibitors of DAX1 repression of SF-1 activated StAR promoter; HEK293T StAR-luciferase reporter, SF-1/DAX-1 repression relief; inhibition, % at 6.8 µM; hit rate 1.1% among 370,000; AID 652010;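 active means inhibition above the mean over all tested compounds plus 3 SD, cut at about 3.6% in these data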;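 further: 0% = DAX-1 cells with DMSO and 100% = cells lacking DAX-1 with DMSO; higher inhibition means more luminescence from relief of DAX-1 repression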
DAX1 inh-2: inhibitors of human orphan nuclear receptor DAX1 (NR0B1) | P51843 | HEK293 Gal4-DAX1 luciferase reporter, luminescence | inhibition, % at 6.75 µM | hit rate 0.99% among 340,000 | AID 504766;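 active means inhibition above the mean over all tested compounds plus 3 SD, cut at about 4.2% in these data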;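 further: 0% = DAX1-transfected cells with DMSO and 100% = empty-vector control cells with DMSO; inhibition shows as a rise in luminescence from relieved DAX1 repression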
Target sequence (P51843 207-470 limits assumed): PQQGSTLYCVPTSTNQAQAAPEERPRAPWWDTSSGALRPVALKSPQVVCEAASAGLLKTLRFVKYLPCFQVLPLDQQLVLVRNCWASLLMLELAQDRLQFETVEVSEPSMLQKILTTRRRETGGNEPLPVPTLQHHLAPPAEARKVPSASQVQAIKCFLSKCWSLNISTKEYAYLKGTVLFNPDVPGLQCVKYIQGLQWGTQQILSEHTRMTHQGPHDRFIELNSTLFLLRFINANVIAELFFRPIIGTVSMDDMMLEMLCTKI
hcDAF12 agonist: activators of H. contortus DAF-12 nuclear receptor | HEK293 hcDAF-12 lit1-tk-luc reporter, luminescence; 0% DMSO, 100% Δ7-dafachronic acid | activation, % at 6.8 µM | hit rate 1.4% among 370,000 | AID 652067;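 active means activation above the mean of all tested compounds plus 3 SD, cut at about 5.5% in these data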;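 further: 100% = response to 3 µM Δ7-dafachronic acid high control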
DAX1 inh confirm: confirmation of human DAX1 (NR0B1) inhibitors; AID 652134; hit rate 87% among 2,400; HEK293T StAR-promoter luciferase reporter, SF-1/DAX-1 repression; inhibition, % at 6.8 µM; shares compounds with DAX1 inh-1;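 active means inhibition above the average of every tested compound plus 3 SD, cut at about 3.8% in these data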;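 further: 0% = DAX-1 cells with DMSO and 100% = no DAX-1 control cells with DMSO; active compounds raise luminescence by relieving repression of the StAR reporter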
SF1 AF2mut Luc: nonselective inhibitor or artifact in SF-1 mutant DAX1 counter-screen. inhibition, % at 6.8 µM. shares compounds with DAX1 inh-1. hit rate 78% among 2,400. AID 652136. HEK293 StAR-luciferase, SF-1 AF2 mutant, luminescence;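 active means inhibition above the mean of all tested compounds plus 3 SD, cut at about 3% in these data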;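 further: 0% = DAX-1 transfected cells with DMSO and 100% = cells without DAX-1 with DMSO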
LXR ag: activates human LXR-beta, counter-screen for hcDAF-12 agonists. shares compounds with hcDAF12 agonist. HEK293 Gal4-LXR tk-luc reporter, luminescence, 24 h; normalized: DMSO 0%, positive control 100%. activation, % at 6.8 µM. 3,400 tested, under 10 active. AID 743027;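 active means mean percent activation of the reporter above a cutoff set as the average over tested compounds plus their standard deviation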
Target sequence (P55055 whole entry, looked up, the tested form may be a part): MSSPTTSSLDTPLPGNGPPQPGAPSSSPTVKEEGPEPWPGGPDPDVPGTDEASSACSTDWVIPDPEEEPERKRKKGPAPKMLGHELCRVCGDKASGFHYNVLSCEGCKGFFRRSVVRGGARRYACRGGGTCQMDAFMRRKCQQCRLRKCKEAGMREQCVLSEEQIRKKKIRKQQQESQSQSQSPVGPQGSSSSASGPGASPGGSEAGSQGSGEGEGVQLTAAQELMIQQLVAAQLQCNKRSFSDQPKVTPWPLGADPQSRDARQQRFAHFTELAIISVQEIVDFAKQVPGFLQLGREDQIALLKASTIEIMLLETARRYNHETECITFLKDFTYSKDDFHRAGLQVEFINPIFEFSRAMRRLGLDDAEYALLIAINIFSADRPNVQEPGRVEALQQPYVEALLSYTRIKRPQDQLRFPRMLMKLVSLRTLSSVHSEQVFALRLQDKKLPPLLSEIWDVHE
hcDAF12 conf: confirmation of H. contortus DAF-12 agonists. hit rate 61% among 3,400. shares compounds with hcDAF12 agonist. HEK293 hcDAF-12 lit1-tk-luc reporter, luminescence; % of Δ7-dafachronic acid response. activation, % at 6.8 µM. AID 743032;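 active means mean activation across triplicate tests above the threshold derived from the earlier primary screen, cut at about 5.5% in these data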;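 further: 0% = DMSO only wells and 100% = 3 µM Δ7-dafachronic acid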
hgDAF12 conf: hgDAF-12 agonism, confirmation assay. shares compounds with hgDAF-12 ag. HEK293 GAL4-hgDAF12 luciferase reporter, agonist mode; percent of butyrate response. activation, % at 6.8 µM. hit rate 80% among 3,300;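 active means mean activation over triplicate wells above the hit cutoff derived from the earlier primary screen, cut at about 11% in these data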;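 further: 0% = DMSO low control and 100% = 2 mM sodium butyrate high control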
LXR ag 2: counter-screen for DAF-12 agonists: agonists of human LXR-beta | shares compounds with hgDAF-12 ag | HEK293 Gal4-LXR luciferase reporter, 24 h | activation, % at 6.8 µM | 3,300 tested, under 10 active;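 active means mean activation of the triplicate above a set limit carried over from the primary screen, none filed active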
The depositor's hits bear a star.

How did C=CCNC(=O)Nc1ccc2c(c1)[C@]1(CC(=O)N(CC(C)C)C1c1ccccc1)C(=O)N2C (some centres undefined) do in these assays?
hgDAF-12 ag: -0.5; ssDAF12 agonist: -1.4; DAX1 inh-1: -0.3; hcDAF12 agonist: -2.3

Results for COc1ccc(C(C)NC(=O)c2ccncc2)cc1OC (centres undefined) ?
hgDAF-12 ag: 0.8; ssDAF12 agonist: -1.2; DAX1 inh-1: 0.2; DAX1 inh-2: 0.7; hcDAF12 agonist: -1.6

What do the screens show for `Oc1ccccc1C=NC(N=Cc1ccccc1O)c1ccccc1O` (centres undefined)?
hgDAF-12 ag: 0.9; ssDAF12 agonist: 0.0; DAX1 inh-1: -0.1; hcDAF12 agonist: 0.0

Results for O=C(CC(=O)c1ccccn1)c1ccccc1 ?
hgDAF-12 ag: 14.4*; ssDAF12 agonist: 0.5; DAX1 inh-1: 6.0*; DAX1 inh-2: 3.6; hcDAF12 agonist: 3.9; DAX1 inh confirm: 8.6*; SF1 AF2mut Luc: 5.2*; hgDAF12 conf: 15.7*; LXR ag 2: 0.8

How did COc1ccc(-c2cn3cc(C(F)(F)F)cc(Cl)c3n2)cc1 do in these assays?
hgDAF-12 ag: 23.4*; ssDAF12 agonist: 2.6*; DAX1 inh-1: 5.1*; DAX1 inh-2: 3.4; hcDAF12 agonist: 11.8*; DAX1 inh confirm: 8.7*; SF1 AF2mut Luc: 6.9*; LXR ag: 1.1; hcDAF12 conf: 14.7*; hgDAF12 conf: 21.0*; LXR ag 2: 0.8

How did Cc1sc2ncnc(N3CCC(C(=O)Nc4sc5c(c4C(N)=O)CCC(C)C5)CC3)c2c1C (centres undefined) do in these assays?
hgDAF-12 ag: 1.2; ssDAF12 agonist: -1.8; DAX1 inh-1: 3.3; DAX1 inh-2: -0.5; hcDAF12 agonist: 0.4

Results for COc1ccc(-c2ccc3ccccc3n2)cc1OC ?
hgDAF-12 ag: 16.6*; ssDAF12 agonist: -0.1; DAX1 inh-1: 5.3*; DAX1 inh-2: 1.1; hcDAF12 agonist: 1.1; DAX1 inh confirm: 7.4*; SF1 AF2mut Luc: 3.4*; hgDAF12 conf: 12.0*; LXR ag 2: 0.6

What do the screens show for `COc1ccc(C2CC(c3ccc4ccccc4c3)=NN2C(=O)COC(=O)C2CCC(=O)N2)cc1` (centres undefined)?
hgDAF-12 ag: 15.4*; ssDAF12 agonist: 1.2*; DAX1 inh-1: 6.7*; DAX1 inh-2: 2.1; hcDAF12 agonist: 10.4*; DAX1 inh confirm: 14.6*; SF1 AF2mut Luc: 6.5*; LXR ag: 1.5; hcDAF12 conf: 6.0*; hgDAF12 conf: 19.5*; LXR ag 2: 0.8

How did O=C1c2ccccc2C(=O)C1c1ccnc2ccccc12 do in these assays?
hgDAF-12 ag: 21.1*; ssDAF12 agonist: 5.1*; DAX1 inh-1: 5.3*; DAX1 inh-2: 2.3; hcDAF12 agonist: 24.1*; DAX1 inh confirm: -2.0; SF1 AF2mut Luc: -4.0; LXR ag: 1.5; hcDAF12 conf: 17.5*; hgDAF12 conf: 7.7; LXR ag 2: 1.0

What do the screens show for `O=C1CN(CCN2CC(=O)N(Cc3ccccc3)C(=O)C2)CC(=O)N1Cc1ccccc1`?
hgDAF-12 ag: 2.3; ssDAF12 agonist: -1.3; DAX1 inh-1: 0.4; DAX1 inh-2: 1.9; hcDAF12 agonist: -1.2

How did Cn1c(CNc2ccc(Br)cc2)nc2ccccc21 do in these assays?
hgDAF-12 ag: 14.2*; ssDAF12 agonist: 1.4*; DAX1 inh-1: 2.7; DAX1 inh-2: 4.7*; hcDAF12 agonist: 11.5*; LXR ag: 1.2; hcDAF12 conf: 10.8*; hgDAF12 conf: 18.1*; LXR ag 2: 0.8

What do the screens show for `O=C(c1cc(-c2cccc(O)c2)on1)N1CCCCCC1`?
hgDAF-12 ag: 8.9; ssDAF12 agonist: 0.6; DAX1 inh-1: 2.1; DAX1 inh-2: 3.1; hcDAF12 agonist: 3.7

Results for CC(=O)Nc1ccc2nc3ccccc3nc2c1 ?
hgDAF-12 ag: 5.4; ssDAF12 agonist: 0.0; DAX1 inh-1: 0.7; DAX1 inh-2: 0.6; hcDAF12 agonist: 3.9

Results for CCOc1cc2c(cc1OCC)C(c1ccc(F)cc1)NCC2 (centres undefined) ?
hgDAF-12 ag: -0.5; ssDAF12 agonist: -0.2; DAX1 inh-1: -0.4; DAX1 inh-2: 0.1; hcDAF12 agonist: -1.3

Results for CC(=O)NCc1ccc(-c2nc3ccccc3s2)cc1 ?
hgDAF-12 ag: 15.5*; ssDAF12 agonist: -0.8; DAX1 inh-1: 6.9*; DAX1 inh-2: 0.7; hcDAF12 agonist: 4.0; DAX1 inh confirm: 15.7*; SF1 AF2mut Luc: 6.7*; hgDAF12 conf: 15.1*; LXR ag 2: 0.6

Results for O=C(Nc1nc2nccc(-c3ccccc3)n2n1)c1ccc(F)cc1 ?
hgDAF-12 ag: -2.0; ssDAF12 agonist: -1.5; DAX1 inh-1: 0.3; DAX1 inh-2: -0.2; hcDAF12 agonist: 1.5

Results for O=C(NOCc1ccccc1)c1ccc([N+](=O)[O-])cc1 ?
hgDAF-12 ag: 15.4*; ssDAF12 agonist: 1.8*; DAX1 inh-1: 7.3*; DAX1 inh-2: 0.4; hcDAF12 agonist: 2.0; DAX1 inh confirm: 9.7*; SF1 AF2mut Luc: 5.2*; hgDAF12 conf: 12.4*; LXR ag 2: 0.5

What do the screens show for `CCOC(=O)C1C(c2cccnc2)NC(=O)NC1(O)C(F)(F)F` (centres undefined)?
hgDAF-12 ag: 0.4; ssDAF12 agonist: -0.5; DAX1 inh-1: -0.4; DAX1 inh-2: 2.2; hcDAF12 agonist: 0.3

Results for CC(CCc1ccccc1)NC(=O)CN1CCOc2ccccc21 (centres undefined) ?
hgDAF-12 ag: 0.6; ssDAF12 agonist: 0.4; DAX1 inh-1: -0.5; DAX1 inh-2: 0.2; hcDAF12 agonist: 3.4
